Sampled rows, rich in hits. Any-hit rate of the full collection: about 22%.
LmPK inhibitor: inhibitors of Leishmania mexicana pyruvate kinase; Q27686; Potency, µM (titrated, usually from 57.5 µM), inactives show at the top dose activity change, negative = inhibition, usual class: inhibitors; purified LmPK, Kinase-Glo ATP luminescence, 1 h; actives 0.37% (n = 290,000); AID 1721; note: potency is the fitted concentration of half-maximal effect; % is set by controls: 0 for no effect and ±100 for the full control effect
Target sequence (Q27686 whole entry, looked up): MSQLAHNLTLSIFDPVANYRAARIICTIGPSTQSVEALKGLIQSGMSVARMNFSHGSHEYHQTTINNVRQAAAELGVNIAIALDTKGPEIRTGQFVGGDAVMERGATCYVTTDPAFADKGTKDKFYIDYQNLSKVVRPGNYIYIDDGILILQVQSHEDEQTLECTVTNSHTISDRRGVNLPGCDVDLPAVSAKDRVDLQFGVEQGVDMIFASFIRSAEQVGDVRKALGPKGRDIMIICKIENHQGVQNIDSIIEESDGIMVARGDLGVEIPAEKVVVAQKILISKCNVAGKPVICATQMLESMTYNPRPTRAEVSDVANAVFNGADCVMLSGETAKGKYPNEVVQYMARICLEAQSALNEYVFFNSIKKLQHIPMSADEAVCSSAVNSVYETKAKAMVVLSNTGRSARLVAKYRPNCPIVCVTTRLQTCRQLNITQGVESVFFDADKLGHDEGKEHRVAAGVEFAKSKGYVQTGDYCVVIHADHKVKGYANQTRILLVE
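Pyruvate kinase activity monitored as ATP production (luciferase luminescence). Conditions: 0.1 nM enzyme, 0.5 mM PEP, 0.1 mM ADP, 1 h, RT; normalized against uninhibited and no-enzyme wells.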
Pf growth 96h: P. falciparum growth inhibition at 96 hour, primary screen for plastid delayed-death inhibitors; actives 6.9% (n = 320,000); Potency, µM (series often up to 28.7 µM), without a hit: at the highest dose activity change, negative = inhibition, hits mostly inhibitors; P. falciparum luciferase reporter growth, 96 h; AID 504834; note: potency is the fitted concentration of half-maximal effect; % is set by controls: 0 for no effect and ±100 for the full control effect
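Compounds incubated with erythrocytes infected by luciferase-expressing P. falciparum (2% hematocrit, 0.05% parasitemia final) for 96 hours, 37 C in 5% CO2. Growth inhibition scored as decreased luciferase luminescence.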
CHX counter: counter-screen hit for Shiga toxin inhibitors, cycloheximide | cell reporter, cycloheximide protein synthesis inhibition counterscreen | max response, % | actives 12% (n = 300,000) | AID 2314; in the data active = max response mostly above about 13%, no sharp cut-off; inactive = mostly below about 14%; note: read at 38.3 µM for the half of the compounds with a filed dose; 0% is about no effect
Shiga inhibitor: Shiga toxin inhibition; AID 2315; actives 9.2% (n = 290,000); Vero cells, Shiga toxin protein synthesis inhibition reporter; inhibition, % at 38.7 µM; in the data active = inhibition mostly above about 28%, no sharp cut-off; inactive = mostly below about 43%; note: 0% is about no effect
Pf growth 48h: P. falciparum growth inhibition at 48 hours (one generation); P. falciparum luciferase growth in erythrocytes, 48 h; Potency, µM (titrated, usually from 28.7 µM), inactives show top-dose activity change, negative = inhibition, hits mostly inhibitors; AID 504832; actives 5.9% (n = 310,000); note: potency is the fitted concentration of half-maximal effect; % is set by controls: 0 for no effect and ±100 for the full control effect
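Compounds are pin-transferred into medium, infected erythrocytes (2% hematocrit, 0.1% parasitemia final) are added, and plates sit one parasite generation at 37 C in 5% CO2. Detection reagent is then added and luminescence measured.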
* = called active by the depositor; [ ] = another dose, or the depositor's remark. Unless noted, calls come from the whole dose curve; as a rule, active = well fitted inhibition curve with a large enough effect; inconclusive = small, poorly fitted or top-dose-only effect, or another doubt; inactive = no such curve, though single readings can be large or run the other way.

How did CCCn1c(=S)[nH]c2cc(C(=O)N3CCc4ccccc4C3)ccc2c1=O do in these assays?
LmPK inhibitor: 4%[11.5 µM]; Pf growth 96h: -8%; CHX counter: -7; Shiga inhibitor: -15; Pf growth 48h: 11%

How did Cc1ccccc1C(=O)NC(=S)Nc1ccccc1N1CCCC1 do in these assays?
LmPK inhibitor: 0%; Pf growth 96h: 11%; CHX counter: -3; Shiga inhibitor: 8; Pf growth 48h: inconclusive

Results for CC(=O)c1ccc(N2CC(C)(C)C2=O)cc1 ?
LmPK inhibitor: -1%; Pf growth 96h: 35%; CHX counter: 2; Shiga inhibitor: 15; Pf growth 48h: 22%

Results for COc1ccc(CN(C)CC(=O)NC2CCCc3ccccc32)cc1OC (centres undefined) ?
LmPK inhibitor: 3%; Pf growth 96h: -24%; CHX counter: 4; Shiga inhibitor: -14; Pf growth 48h: -3%

What do the screens show for `Cc1cccc(NC(=S)NC(=O)Cc2ccccc2)c1C`?
LmPK inhibitor: -5%; Pf growth 96h: -5%; CHX counter: 8; Shiga inhibitor: 15*; Pf growth 48h: inconclusive

How did CCCC(=O)Nc1nnc(SCC(=O)NCc2ccco2)s1 do in these assays?
LmPK inhibitor: 3%; Pf growth 96h: inconclusive; CHX counter: -3; Shiga inhibitor: -14; Pf growth 48h: 5%

How did CCc1nnc(NC(=O)c2cc(Cl)ccn2)s1 do in these assays?
LmPK inhibitor: -2%; Pf growth 96h: 5.9µM*; CHX counter: 41*; Shiga inhibitor: 77*; Pf growth 48h: inconclusive

What do the screens show for `COc1cccc(NC(=O)c2ccc3snnc3c2)c1`?
LmPK inhibitor: inconclusive; Pf growth 96h: -62%; CHX counter: 37*; Shiga inhibitor: 81*; Pf growth 48h: 77%

How did Cc1ccc(CN2CC(C(=O)N3CCN(c4ccccc4Cl)CC3)CC2=O)cc1 (centres undefined) do in these assays?
Pf growth 96h: 12µM*; Pf growth 48h: 6.6µM*

Results for O=c1oc(-c2cccs2)nc2scc(-c3cccs3)c12 ?
LmPK inhibitor: -1%; CHX counter: 14*; Shiga inhibitor: 11; Pf growth 48h: 10%

Results for Clc1ccc(Cn2nnc(-c3ccc(CN4CCOCC4)cc3)n2)cc1 ?
LmPK inhibitor: 0%; Pf growth 96h: -7%; CHX counter: 0; Shiga inhibitor: -24; Pf growth 48h: -19%

Results for Nc1ccn(CC(=O)NCCNc2ccc([N+](=O)[O-])cn2)c(=O)n1 ?
Pf growth 96h: 21%; Pf growth 48h: 1%

Results for CCOc1ccc(NS(=O)(=O)c2c(C(=O)N3CCCCCC3)c(C)n(C)c2C)cc1 ?
LmPK inhibitor: 2%; Pf growth 96h: 14%; CHX counter: 9; Shiga inhibitor: -2; Pf growth 48h: 0%

How did O=C(N/N=C/c1ccncc1)c1cccc(NC(=O)c2ccc(Cl)cc2)c1 do in these assays?
LmPK inhibitor: -1%; Pf growth 96h: inconclusive; CHX counter: 11; Shiga inhibitor: 20; Pf growth 48h: 13µM*

How did COc1ccc2nc(N=Nc3ccc(N(C)C)cc3)sc2c1 do in these assays?
LmPK inhibitor: inconclusive; Pf growth 96h: 336%; CHX counter: 31*; Shiga inhibitor: 126*; Pf growth 48h: 5%

Results for NS(=O)(=O)c1ccc(NC(=S)NC(=O)c2ccc3c(c2)OCO3)cc1 ?
LmPK inhibitor: 2%; Pf growth 96h: 28%; CHX counter: -3; Shiga inhibitor: -7; Pf growth 48h: 23%

Results for Cc1ccccc1N1C(=O)NC(=O)/C(=C\c2cnn(-c3ccccc3)c2)C1=O ?
LmPK inhibitor: -1%; Pf growth 96h: 8%; CHX counter: 24*; Shiga inhibitor: 56*; Pf growth 48h: 2%

Results for O=C(NNc1ccccn1)c1ccccc1CC[N+](=O)[O-] ?
LmPK inhibitor: 6%; Pf growth 96h: inconclusive; CHX counter: 14*; Shiga inhibitor: 22; Pf growth 48h: -14%

Results for O=C(Cn1ccc([N+](=O)[O-])n1)Nc1nc2ccccc2s1 ?
LmPK inhibitor: -4%; Pf growth 96h: inconclusive; CHX counter: 26; Shiga inhibitor: 86*; Pf growth 48h: 27%

What do the screens show for `NS(=O)(=O)c1ccc(NC(=S)NC(=O)c2ccc(Br)o2)cc1`?
LmPK inhibitor: -4%; Pf growth 96h: 35%; CHX counter: 7; Shiga inhibitor: 17; Pf growth 48h: 23%

Results for CCOC(=O)C1CCCN(C(=O)CCc2ccccc2)C1 (centres undefined) ?
LmPK inhibitor: 0%; Pf growth 96h: -3%; CHX counter: -1; Shiga inhibitor: -12; Pf growth 48h: 8%

What do the screens show for `Cc1ccc(S(=O)(=O)N(C)c2ccccc2C(=O)Nc2c(F)cccc2F)cc1`?
LmPK inhibitor: -4%; Pf growth 96h: inconclusive; CHX counter: 2; Shiga inhibitor: -11; Pf growth 48h: -25%

What do the screens show for `CCCCCCCCCCC[C@@H](C[C@@H]1OC(=O)[C@H]1CCCCCC)OC(=O)[C@H](CC(C)C)NC=O`?
LmPK inhibitor: 4%; CHX counter: 5; Shiga inhibitor: 27

Results for C[n+]1cccc(C(=O)NNC(=O)C23CC4CC(CC(C4)C2)C3)c1 ?
LmPK inhibitor: -1%; Pf growth 96h: 45%; CHX counter: 8; Shiga inhibitor: -18; Pf growth 48h: 28%

How did O=C1c2ccccc2S(=O)(=O)N1CC1CC(c2ccccc2Cl)=NO1 (centres undefined) do in these assays?
LmPK inhibitor: -6%; Pf growth 96h: 16%; CHX counter: 86*; Shiga inhibitor: active; Pf growth 48h: 124%

Results for Cc1cc(C)cc(N(C(=O)Cc2cccs2)C(C(=O)NC2CCCC2)c2ccc(C)o2)c1 (centres undefined) ?
LmPK inhibitor: 9%; Pf growth 96h: inconclusive; CHX counter: -2; Shiga inhibitor: 11; Pf growth 48h: inconclusive

Results for Nc1nc(N)nc(COc2ccccc2)n1 ?
LmPK inhibitor: -18%; Pf growth 96h: 6%; CHX counter: 42*; Shiga inhibitor: 96*; Pf growth 48h: 210%

How did CCOC(=O)c1sc(NC(=O)CSc2nc3c(c(=O)n2-c2ccc(C)cc2)SCC3)c(C(=O)OCC)c1C do in these assays?
LmPK inhibitor: 1%; Pf growth 96h: 12µM*; CHX counter: 1; Shiga inhibitor: -7; Pf growth 48h: inconclusive

What do the screens show for `Cn1cc(CCC(=O)NCc2ccc(Cl)cc2)c2ccccc21`?
LmPK inhibitor: 0%; Pf growth 96h: 40%; CHX counter: -5; Shiga inhibitor: 13; Pf growth 48h: 5%

Results for CC(=O)c1ccc(NC(=O)OCCN2CCN(Cc3ccccc3)CCC2=O)cc1 ?
CHX counter: 20; Shiga inhibitor: inactive

Bioassay records as filed in PubChem.
